These results are taken from PubChem BioAssay AID2315 (National Center for Advancing Translational Sciences (NCATS), 2010).

The structures appear in SMILES notation. Among all 290,000 compounds or so, about 27,000 (9.3%) were called active. The entries come from a sample that favours actives as a whole. A number with no mark means an inactive call. Cut-off read from the data, not from the text of the source: active = inhibition mostly above about 28% (no sharp cut-off); inactive = mostly below about 43%.

The nature of the experiment: A qHTS for Small Molecule Inhibitors of Shiga Toxin. Note: 0% is about no effect. The settings on record: Vero cells, Shiga toxin protein synthesis inhibition reporter; at 38.7 µM, hits give high values. Background: Quantitative high-throughput screening tests each substance at several concentrations.
What is called inhibition is the drop in the measured response relative to a control, in per cent. `CC(C)c1ccccc1OCC(O)CN(CC(O)COc1cccc2ccccc12)C(C)C` (stereo unspecified): the inhibition is -14.8%.
As to `O=C(Nc1ccccc1)/C(=C\c1ccco1)NC(=O)c1ccco1`, the inhibition is 14.3%.
Take `CN(CC1CCCO1)S(=O)(=O)c1ccc(C(=O)Nc2ccc([N+](=O)[O-])cc2)cc1` (stereo unspecified): the inhibition is 14%.
As for `O=C(CSc1ccccc1)Nc1nnc(/C=C/c2ccccc2)s1`, the inhibition was -38.9%.
With `CCOc1ccc2nc(/N=C/c3nc(-c4ccccc4)oc3O)sc2c1`, the inhibition is -1.97%.
Then `COc1ccc(N2CCN(C(=O)C3CCN(C(=O)c4ccccc4Cl)CC3)CC2)cc1`, with 26.7%; and `COc1ccc(/C=N/n2nnnc2N)cc1OC`, with -3.85%.
Then `COc1ccccc1C1C(C(N)=O)=C(C)Nc2nc(CCCO)nn21` (stereo unspecified), with -12.2%; and `O=C(CNCc1ccc(F)cc1)Nc1ccccc1-c1ccccc1`, with -4.12%.
Then `Cc1cccc(OCC(=O)NCC(=O)N/N=C/c2ccc(N(C)C)cc2)c1`, with -12.5%; and `CC1CCN(Cc2nc(-c3ccc(Cl)cc3)no2)CC1`, with 34.4%; and `O=C(NNS(=O)(=O)c1ccc([N+](=O)[O-])cc1)C1CCCCC1`, with -11%.
Consider `Cc1c(OC(C)C(=O)NCC2CCC(C(=O)O)CC2)ccc2c1oc(=O)c1ccccc12` (stereo unspecified), for which the inhibition was -3.63%.
Then `COc1ccc(CNC(=O)COc2cccnc2[N+](=O)[O-])cc1`, with -2.63%; and `COc1ccc(C2(O)C(=O)Nc3ccccc32)cc1` (stereo unspecified), with -10.8%.
Consider `CCc1ccc(OCC(=O)NCC(c2ccc(Cl)cc2)N2CCCCC2)cc1` (stereo unspecified), for which the inhibition was -3.91%.
Consider `O=S(=O)(NCCCCCCNS(=O)(=O)c1c(F)cccc1F)c1ccc2c(c1)OCCO2`, for which the inhibition was -3.9%.
Then `Cc1occc1C(=O)NC1CCCN(Cc2ccc(CC(C)C)cc2)C1` (stereo unspecified), with -8.21%.
Then `Cc1cc(=O)oc2c1ccc1ccccc12`, with 17.1%.
In the case of `Cc1ccc(N(CC(=O)Nc2cccc(N(C)S(C)(=O)=O)c2)S(C)(=O)=O)cc1`, the inhibition was -15.9%.
Then `Cc1cccc(-c2nc(CS(=O)CC(=O)NC(C)CCc3ccccc3)c(C)o2)c1` (stereo unspecified), with -4.68%; and `COC(=O)c1c(NC(C)=O)sc(C(=O)Nc2ccccc2OC)c1C`, with -23.1%; and `CCOc1ccc(NC(=O)C/C(C)=N/NC(=O)Cc2cccs2)cc1`, with 2.74%.
Then `Cc1ccc(S(=O)(=O)N2CCN(C(=O)CSc3cc(C)ccc3C)CC2)c(C)c1`, with -13%; and `CCCn1c(C2CCCN2c2nc(-c3ccc(OC)cc3)cs2)nc2ccccc21` (stereo unspecified), with 4.08%.
Regarding `CS(=O)(=O)n1nc(-c2ccccc2)nc1NCc1ccco1`, the inhibition was 7.12%.
With `O=C(CSc1nnnn1C1CCCC1)Nc1ccc2c(c1)OCCO2`, the inhibition is 129% (active).
For the compound `CCc1ccc(-c2cc3c(=O)n(CC(=O)NCCCN4CCN(Cc5ccccc5)CC4)nc(C)n3n2)cc1`, the inhibition is -5.95%.
Then `Cc1cccc(N=C2NC(=O)/C(=C/c3cn(C)c4ccccc34)S2)c1`, with -7.28%; and `Cc1ccc(N/N=C2\COC(C)(C)CC2=O)cc1`, with 101% (active).
Then `CCCCNC(=O)N(O)C1N(/N=C/c2ccccc2O)C(=S)SC1(C)C` (stereo unspecified), with 34.2% (active); and `CCOC(=O)c1cn[nH]c1NC(=S)Nc1ccccc1`, with 57.1% (active).
Then `COc1cc(/C(=C/c2ccccc2)c2ccccc2)c2c(c1)oc1ccccc12`, with -7.7%; and `O=C(CNC(=O)c1ccc(Br)o1)NCC1CCCO1` (stereo unspecified), with -17.7%.
On to `O=C(COC(=O)c1ccc(F)cc1)NCCCc1ccccc1`, for which the inhibition is -1.67%.
`CC1(C)Cc2ccccc2-c2[nH]c(=S)[nH]c(=O)c21`: the inhibition was -5.22%.
Then `CC1CC(C)CN(C(=O)C2CC(=O)N(c3ccc(F)cc3)C2)C1` (stereo unspecified), with -7.56%.
`COc1ccc(C(=O)OCC(=O)Nc2cccc(C(C)=O)c2)cc1OC`: the inhibition is 8.39%.
For the compound `COc1cccc(N(CC(=O)NC2CCCCCC2)S(=O)(=O)c2ccccc2)c1`, the inhibition was -29.3%.
Then `Cc1nn2cc(-c3ccc(Cl)cc3)cnc2c1Br`, with 38.8% (active).
Regarding `N#C[C@]1(S(=O)(=O)c2ccccc2)C[C@@H]2ON=C(c3cccc(Br)c3)[C@@H]2C1`, the inhibition was -6.42%.
Take `CN(Cc1cnccn1)C(=O)c1cc(COc2cccc(C(F)(F)F)c2)on1`: the inhibition is 60.3% (active).
As for `Cc1cc(C)nc(N/N=C/c2ccc([N+](=O)[O-])o2)n1`, the inhibition is 12.2%.
Consider `COc1ccc(C2Nc3ccccc3C(=O)N2c2ccc(F)cc2)cc1Cn1nnc2ccccc21` (stereo unspecified), for which the inhibition is -5.43%.
Then `O=C1COc2ccc(S(=O)(=O)Nc3ccc(OC(F)(F)F)cc3)cc2N1`, with -4.37%; and `COc1ccc(S(=O)(=O)N2CCC(C(=O)N3CCCC3)CC2)cc1C`, with -7.97%; and `Cc1nn(C)cc1CNC(=O)Nc1ccc(Cl)cc1`, with 58.7% (active).
Then `CCn1c(SCC(=O)NC2CCCC2)nnc1-c1ccoc1C`, with -5.62%; and `C=CCn1cc(Cl)cc(C(=O)Nc2ccccc2)c1=O`, with 16.8%.
`O=C(c1ccccc1)c1ccc(OC(=O)N2CCCC2)cc1`: the inhibition was 47.5% (active).
In the case of `Cc1cc(C)nc(NC(=O)C(C)N2C(=O)c3ccccc3C2=O)n1` (stereo unspecified), the inhibition was -5.77%.
Then `C=CCn1c(=NC(=O)c2ccc(S(=O)(=O)N3CCCC3)cc2)sc2cc(NC(C)=O)ccc21`, with -8.21%.
Then `O=c1c2cc([N+](=O)[O-])ccc2nc2n1CCC2`, with -7.31%.
Then `Cc1ccc(CC2CC(=O)N(c3ccc4c(c3)OCCO4)C2=O)cc1` (stereo unspecified), with 51.2%.
Turning to `O=C(CSc1nc2ccccc2o1)N1CCN(c2ccc(Cl)cc2)CC1`, the inhibition is -1.01%.
Then `O=C(CN1CCCC1)Nc1sc2c(c1C(=O)Nc1ccccc1)CCCC2`, with -10.4%; and `CC1=C(C(=O)NC2CC(C)(C)Cc3c2cnn3-c2ccc(C)cc2)OCCO1` (stereo unspecified), with -2.9%; and `CC(=O)c1cnc(SCCN2C(=O)c3ccccc3C2=O)nc1C`, with -12.2%.
Consider `N/C(=N\OC(=O)CC1CCCCC1)c1ccccc1`, for which the inhibition was 107% (active).
Then `COc1ccc2[nH]c(C(=O)N/N=C/c3cc(OC)c(OC)c(OC)c3)cc2c1`, with 8.34%; and `Cc1cc(C(=O)N/N=C/c2ccccn2)c2ccccc2n1`, with -6.51%.
